The source of these data is publication PMC5540273 (PLoS ONE, 2017).

Common to all, as to conditions: concentration: 1 μM, replicates: in singlicate; n = 1
The test system of assay [1] is RIPK2.
The subject of assay [2] is RIPK4.
The subject of assay [3] is RIPK5.
Assay [4] concerns ROCK1.
The subject of assay [5] is ROCK2.
Assay [6] concerns ROS1.
Assay [7] relates to RPS6KA4(Kin.Dom.1-N-terminal).
The test system of assay [8] is RPS6KA4(Kin.Dom.2-C-terminal).
For assay [9], the system named is RPS6KA5(Kin.Dom.1-N-terminal).
Assay [10] relates to RPS6KA5(Kin.Dom.2-C-terminal).
Assay [11] relates to T1, RSK1(Kin.Dom.1-N-terminal).
T1 construct: gene RPS6KA1

For assay [12], the system named is T2, RSK1(Kin.Dom.2-C-terminal).
T2 construct: gene RPS6KA1

Assay [13] deals with T3, RSK2(Kin.Dom.1-N-terminal).
T3 construct: gene RPS6KA3

The test system of assay [14] is T4, RSK2(Kin.Dom.2-C-terminal).
T4 construct: gene RPS6KA3

Assay [15] concerns T5, RSK3(Kin.Dom.1-N-terminal).
T5 construct: gene RPS6KA2

The test system of assay [16] is T6, RSK3(Kin.Dom.2-C-terminal).
T6 construct: gene RPS6KA2

Assay [17] relates to T7, RSK4(Kin.Dom.1-N-terminal).
T7 construct: gene RPS6KA6

Assay [18] has as its system T8, RSK4(Kin.Dom.2-C-terminal).
T8 construct: gene RPS6KA6

For assay [19], the system named is S6K1.
The subject of assay [20] is SBK1.
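Further: KINOMEscan kinase panel screen.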

As for `COc1cc2ncn(-c3cc(OCc4ccncc4Br)c(C(N)=O)s3)c2cc1OC` [GW854278], the “%Inh” value in assay [1] amounted to 26%; in assay [2], 0%; in assay [3] it was 9%; in assay [4] it was 11%; in [5], 0%; in assay [6], 6%. Also, the “%Inh” value in [7] turned out to be 2%; in assay [8], 0%; in [9], 0%; in assay [10], 7%; in assay [11] it was 0%; in assay [12] it was 22%. Further, the “%Inh” value in assay [13] amounted to 19%; in [14] it was 0%; in [15] it was 20%; in assay [16], 0%; in assay [17], 25%; in [18], 7%. The “%Inh” value turned out to be 0% in assay [19] and 2% in assay [20].

`Cc1nn2c(=O)cc(N3CCOCC3)nc2n1Cc1cccc(Cl)c1Cl` [GSK2342769]: the “%Inh” value is given as 10% in assay [1]; 9% in assay [2]; 0% in assay [3]; 0% in assay [4]; 0% in [5]; 0% in assay [6]. Moreover, the “%Inh” value in [7] is 0%; in assay [8] it was 0%; in [9], 16%; in assay [10], 0%; in [11], 0%; in [12] it was 0%. In addition, the “%Inh” value was 9% in [13]; 3% in [14]; 25% in assay [15]; 0% in assay [16]; 5% in assay [17]; 0% in assay [18]. For the same molecule, the “%Inh” value is recorded as 1% in assay [19] and 14% in assay [20].

For the molecule `COc1cc2ncn(-c3cc(OCCCc4ccccc4)c(C(N)=O)s3)c2cc1OC` [GSK205189], the “%Inh” value in assay [1] was 20%; in assay [2] it was 0%; in assay [3] it was 0%; in assay [4] it was 0%; in assay [5], 0%; in assay [6], 13%. For the same molecule, the “%Inh” value in [7] is listed as 5%; in [8], 0%; in [9] it was 0%; in [10], 0%; in assay [11], 2%; in assay [12], 10%. For the same molecule, the “%Inh” value in assay [13] came to 7%; in assay [14], 2%; in assay [15] it was 0%; in [16], 0%; in assay [17], 12%; in assay [18] it was 18%. Further, the “%Inh” value in assay [19] and in [20] was 0% throughout.

Take `COc1ccc(-c2cc3c(C)nc(N)nc3n([C@H]3CC[C@H](O)CC3)c2=O)cn1`: the “%Inh” value in [1], in assay [2], in assay [3], in [4], in assay [5] and in assay [6] was 0% in each case. Besides, the “%Inh” value in [7] came out at 5%; in assay [8], 0%; in assay [9], 0%; in assay [10], 0%; in assay [11] it was 6%; in assay [12], 0%. Besides, the “%Inh” value in assay [13], in assay [14], in assay [15], in [16], in [17] and in [18] was 0% each time. Further, the “%Inh” value in [19] and in assay [20] was 0% throughout.

Consider `CCS(=O)c1ccc(-c2coc3ccc(-c4nnc(C)o4)cc23)cc1` (centres unmarked), for which the “%Inh” value came out at 0% in assay [1]; 7% in [2]; 0% in [3]; 0% in [4]; 28% in assay [5]; 15% in assay [6]. The “%Inh” value in assay [7] is reported as 24%; in assay [8], 11%; in assay [9] it was 2%; in assay [10], 0%; in [11], 0%; in assay [12], 18%. Also, the “%Inh” value worked out at 5% in [13]; 0% in [14]; 3% in [15]; 11% in [16]; 18% in assay [17]; 6% in assay [18]. Further, the “%Inh” value is listed as 8% in assay [19] and 0% in assay [20].

Take `COc1cc(Nc2nccc(N3CCC(NC(=O)C(C)c4ccc(Cl)cc4)C3)n2)cc(OC)c1OC` (centres unmarked) [GSK1379757]: the “%Inh” value in [1] worked out at 0%; in assay [2], 0%; in assay [3], 16%; in assay [4] it was 0%; in [5] it was 0%; in assay [6], 31%. The “%Inh” value in assay [7] is listed as 0%; in assay [8] it was 0%; in assay [9] it was 0%; in assay [10], 0%; in [11], 21%; in assay [12] it was 0%. The “%Inh” value in assay [13] is 2%; in assay [14], 1%; in [15], 0%; in assay [16], 0%; in assay [17], 0%; in assay [18], 5%. For the same molecule, the “%Inh” value in [19] is listed as 0%; in assay [20], 12%.

As to `CCn1c(-c2ccoc2)nc2cnccc21` [SB-733887], the “%Inh” value is reported as 6% in [1]; 30% in [2]; 0% in assay [3]; 0% in assay [4]; 23% in assay [5]; 0% in assay [6]. Besides, the “%Inh” value in [7] is 0%; in assay [8] it was 0%; in assay [9] it was 9%; in assay [10] it was 0%; in assay [11] it was 9%; in assay [12], 4%. Also, the “%Inh” value in assay [13], in assay [14], in assay [15], in assay [16], in assay [17] and in [18] was 0% each time. In addition, the “%Inh” value in assay [19] worked out at 18%; in assay [20] it was 0%.

Turning to `CCc1nc(-c2cccc(C)c2)c(-c2ccncc2)s1`, the “%Inh” value in assay [1] was found to be 76%; in assay [2], 7%; in assay [3], 0%; in [4], 0%; in [5], 0%; in assay [6] it was 11%. Further, the “%Inh” value stood at 2% in [7]; 0% in assay [8]; 0% in assay [9]; 18% in assay [10]; 0% in assay [11]; 91.2% in assay [12]. Also, the “%Inh” value in assay [13] was found to be 0%; in [14], 0%; in assay [15] it was 11%; in [16], 10%; in assay [17], 0%; in [18], 94.6%. Also, the “%Inh” value in assay [19] and in assay [20] was 0% in each case.

For the molecule `Fc1cccc(CSc2nnc(-c3ccc4c(c3)CCO4)o2)c1`, the “%Inh” value was 12% in assay [1]; 0% in assay [2]; 0% in assay [3]; 12% in assay [4]; 0% in assay [5]; 0% in assay [6]. Moreover, the “%Inh” value in assay [7] was 0%; in [8] it was 4%; in assay [9], 16%; in assay [10], 9%; in assay [11], 0%; in assay [12], 23%. Also, the “%Inh” value in assay [13] is 14%; in assay [14] it was 18%; in assay [15], 0%; in [16] it was 8%; in [17], 15%; in assay [18], 16%. The “%Inh” value in [19] was 9%; in assay [20], 0%.

Take `O=C(NCc1cccs1)c1cc(C(=O)c2c(Cl)cccc2Cl)c[nH]1` [GW823670]: the “%Inh” value is on record as 8% in [1]; 0% in assay [2]; 0% in assay [3]; 45% in assay [4]; 0% in assay [5]; 0% in assay [6]. In addition, the “%Inh” value was found to be 22% in assay [7]; 0% in [8]; 0% in assay [9]; 15% in assay [10]; 16% in assay [11]; 13% in assay [12]. Further, the “%Inh” value is 2% in [13]; 0% in assay [14]; 0% in [15]; 18% in assay [16]; 0% in [17]; 0% in assay [18]. Also, the “%Inh” value in [19] was 7%; in assay [20], 0%.
